# In the supplement of paper PMC9135407:
# Counter-ions that a name gives are not always drawn.
# System: primary human hepatic stellate cells (donor 1)
# Assay: PSMB2 reference mRNA level vs DMSO (fold); higher = more PSMB2 expression
# Conditions: 48 h
# Experimental: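 Secondary qRT-PCR screen in primary human HSCs (donor 1), 384-well plates, with compounds dispensed in quadruplicate and incubated for 48 h. Cells-to-CT lysates were used for multiplexed TaqMan qPCR of ACTA2 or COL1A1 with PSMB2 as reference. Fold changes versus DMSO come from a linear model (Ct_gene ~ Ct_PSMB2 + plate + chemical). A hit is defined as COL1A1 and ACTA2 FC <0.5 (FDR <0.05) with PSMB2 between 0.2 and 2.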
row,Structure (SMILES),PSMB2 reference mRNA level
1,c1ccc2c(NCCCCCCCNc3c4c(nc5ccccc35)CCCC4)c3c(nc2c1)CCCC3 [bis(7)-Tacrine] (3.33333 µM),0.971
2,CCCCCCCCc1ccc(CCC(N)(CO)CO)cc1 [Fingolimod (FTY720) HCl] (11.1 µM),3.91
3,Cn1cc(CNCC2CCN(c3ncc(C(=O)NO)cn3)CC2)c2ccccc21 [Quisinostat] (33.3333 µM),0.103
4,O=C1NCN(c2ccccc2)C12CCN(CCCC(c1ccc(F)cc1)c1ccc(F)cc1)CC2 [Fluspirilene] (14.0333 µM),1.38
5,CCN(CC)CCNC(=O)c1c(C)[nH]c(/C=C2\C(=O)Nc3ccc(F)cc32)c1C (6.66667 µM),2.81
6,NS(=O)(=O)C#Cc1ccccc1 [Pifithrin->m] (33.3333 µM),5.28
7,CNCCC(Oc1ccc(C(F)(F)F)cc1)c1ccccc1 (stereo not given) [Fluoxetine hydrochloride] (33.3333 µM),0.204
8,[O-][S+](c1ccccc1)c1ccc2nnnn2n1 (stereo not given) (33.3333 µM),0.000399
9,Clc1ccc(C2(c3ccc(-c4cn[nH]c4)cc3)CCNCC2)cc1 (33.3333 µM),0.745
10,CN1CCC(Nc2ncc3ncnc(Nc4ccc(F)c(Cl)c4)c3n2)CC1 [BIBX 1382 dihydrochloride] (33.3333 µM),0.0502
